These results are taken from PubChem BioAssay (Tox21).

Test [1] can be described thus: qHTS assay to identify small molecule HDAC inhibitors - cell viability counter screen (AID 1259365). Also: series mostly up to about 92 µM; nearly all actives have a fitted effect of over 50% in size. The method, boiled down:
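Luminescence from CellTiter-Glo, developed 30min at room temperature, reports viability of wild-type HCT-116 cells treated 2hr with compounds at 37 C and 5% CO2 after overnight plating.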
(In general: qHTS replaces the single test concentration by a dilution series.)

Test [2] can be described thus: qHTS assay to identify small molecule agonists of the sonic hedgehog signaling (Shh) pathway - cell viability counter screen (AID 1259366). Also: nearly all actives have a fitted effect of over 50% in size. Also: potency is read from the fitted curve at half-maximal effect. The method, boiled down: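 Cytotoxicity counter screen run in the same wells as the Shh reporter assay. NIH/3T3 cells carrying a Gli1 response element–driven luciferase were treated with DMSO-dissolved compounds for 24hr, and live-cell protease activity was measured with CellTiter-Fluor.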

A short description of test [3]: qHTS assay to identify small molecule antagonists of the sonic hedgehog signaling (Shh) pathway - cell viability counter screen (AID 1259367). Also: nearly all actives have a fitted effect of over 55% in size. The method, boiled down:
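Using CellTiter-Fluor, viability of Gli1-Luc reporter 3T3 cells is read by fluorescence in the wells used for the Shh luciferase assay. Treatment lasts 23 hr with conditioned medium, then reagent 1 hr at 37C.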

A short description of test [4]: qHTS assay to identify small molecule agonists of the sonic hedgehog signaling (Shh) pathway (AID 1259368; calls by dose curve;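 also: NIH/3T3-derived 3T3Gli1-Luc cells carrying a stable Gli1-driven firefly luciferase reporter; series mostly up to about 92 µM; nearly all actives have a fitted effect of over 15% in size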). The method, boiled down:
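3T3Gli1-Luc (NIH/3T3 clone, stable Gli1-Luc); 4 hr pre-incubation, then cpd in DMSO 24 hr, 37 C/5% CO2; luciferase reagent 30 min RT; luminescence.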

Test [5] is described as follows: qHTS assay to identify small molecule antagonists of the sonic hedgehog signaling (Shh) pathway (AID 1259369; calls by dose curve; also: nearly all actives have a fitted effect of over 45% in size). The method, boiled down: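 3T3Gli1-Luc, conditioned-medium-stimulated, 24hr cpd, 37C/5% CO2; Gli1-driven firefly Luc luminescence after 30min RT with luciferase reagent. Cells plated 4hr before cpd.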
Test [6] can be described thus: qHTS assay to identify small molecule agonists of the androgen receptor (AR) signaling pathway in the presence of an antagonist - cell viability counter screen (AID 1259379). Also: nearly all actives have a fitted effect of over 25% in size. Also: potency is read from the fitted curve at half-maximal effect.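 As to activity change, negative = cytotoxicity: MDA-kb2 human breast cancer cells carrying an MMTV luciferase reporter; series mostly up to about 92 µM.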 The method, boiled down: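 Cells: MDA-kb2 (MMTV-luc, AR and GR elements), 3,000/well, 5 hr settle. Added: nilutamide 3.0uM final, then compounds (15 conc.). Incubation: 16 hr, 37C, no CO2. Read-out: CellTiter-Fluor, 1 hr, fluorescence.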

The nature of test [7]: qHTS assay to identify small molecule agonists of the estrogen receptor beta (ER-beta) signaling pathway - cell viability counter screen (AID 1259380). Also: nearly all actives have a fitted effect of over 30% in size. The method, boiled down: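 HEK293T ER-beta-UAS-bla; 2% CS-FBS; 6 hr pre-plate, 16 hr cpd at 37C/5% CO2; LiveBLAzer read first, then CellTiter-Glo 30 min RT, luminescence.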
In test [8] the target is Estrogen receptor beta (Homo sapiens) (UniProt Q92731). Nature of the test: qHTS assay to identify small molecule agonists of the estrogen receptor beta (ER-beta) signaling pathway (AID 1259377; active = well fitted activation curve with a large enough effect in the signal ratio in the repeat runs, not every such curve was filed as active; the % refers to the signal ratio). The method, boiled down: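 HEK293T ER-beta-UAS-bla; 2% charcoal-stripped FBS; cells pre-incubated 6 hr, compound 16 hr, 37C/5% CO2; LiveBLAzer B/G FRET substrate 2 h RT; fluorescence intensity read.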

For test [9] the target is unchanged. The test is described as follows: qHTS assay to identify small molecule antagonists of the estrogen receptor beta (ER-beta) signaling pathway (AID 1259378; active = well fitted inhibition curve with a large enough effect in the signal ratio in the repeat runs, not every such curve was filed as active; the % refers to the signal ratio). The method, boiled down: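 Antagonist mode: compounds added to beta-lactamase reporter HEK293T ER-beta-UAS cells stimulated with E2 (1nM final), 16 hr at 37C. LiveBLAzer B/G FRET substrate, 2 hours room temperature, fluorescence read-out.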

Test [10] has as its target Androgen receptor (Homo sapiens) (UniProt P10275). The test is described as follows: qHTS assay to identify small molecule agonists of the androgen receptor (AR) signaling pathway in the presence of an antagonist (AID 1259381; calls by dose curve; also: nearly all actives have a fitted effect of over 15% in size). The method, boiled down: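 MDA-kb2 cells, 3,000/well, rested 5hr at 37C/0% CO2 → nilutamide 3.0uM final or buffer → compounds, 15 conc. → 16hr at 37C → ONE-Glo, 30min RT → luminescence.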

A number with no mark means an inactive call. Inconclusive results are not listed. Calls of active or inactive are those of the source. Unless noted, calls follow the shape of the dose curve; as a rule, active = well fitted curve in the direction sought with a large enough effect in the repeat runs; inconclusive = weak or mixed curves; inactive = no such curve, though single readings can be large; an effect the other way counts as inactive or inconclusive.
% is scaled to controls: 0 for no effect and ±100 for the full control effect.

Estrogen receptor beta (Homo sapiens), sequence (Q92731 whole entry, looked up): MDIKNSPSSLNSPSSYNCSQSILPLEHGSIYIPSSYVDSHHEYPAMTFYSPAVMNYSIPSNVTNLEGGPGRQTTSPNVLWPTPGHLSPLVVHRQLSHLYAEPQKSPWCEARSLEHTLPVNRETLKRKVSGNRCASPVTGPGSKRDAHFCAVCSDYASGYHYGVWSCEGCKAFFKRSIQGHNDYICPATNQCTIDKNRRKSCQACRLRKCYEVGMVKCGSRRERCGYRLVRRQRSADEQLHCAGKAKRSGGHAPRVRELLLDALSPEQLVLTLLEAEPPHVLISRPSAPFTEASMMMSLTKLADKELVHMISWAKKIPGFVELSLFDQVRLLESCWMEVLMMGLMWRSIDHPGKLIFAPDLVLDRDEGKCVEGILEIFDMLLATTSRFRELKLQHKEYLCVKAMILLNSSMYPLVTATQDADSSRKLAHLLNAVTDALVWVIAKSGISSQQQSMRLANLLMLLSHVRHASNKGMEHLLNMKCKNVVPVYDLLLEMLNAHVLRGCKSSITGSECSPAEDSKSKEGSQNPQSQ
Androgen receptor (Homo sapiens), sequence (P10275 whole entry, looked up): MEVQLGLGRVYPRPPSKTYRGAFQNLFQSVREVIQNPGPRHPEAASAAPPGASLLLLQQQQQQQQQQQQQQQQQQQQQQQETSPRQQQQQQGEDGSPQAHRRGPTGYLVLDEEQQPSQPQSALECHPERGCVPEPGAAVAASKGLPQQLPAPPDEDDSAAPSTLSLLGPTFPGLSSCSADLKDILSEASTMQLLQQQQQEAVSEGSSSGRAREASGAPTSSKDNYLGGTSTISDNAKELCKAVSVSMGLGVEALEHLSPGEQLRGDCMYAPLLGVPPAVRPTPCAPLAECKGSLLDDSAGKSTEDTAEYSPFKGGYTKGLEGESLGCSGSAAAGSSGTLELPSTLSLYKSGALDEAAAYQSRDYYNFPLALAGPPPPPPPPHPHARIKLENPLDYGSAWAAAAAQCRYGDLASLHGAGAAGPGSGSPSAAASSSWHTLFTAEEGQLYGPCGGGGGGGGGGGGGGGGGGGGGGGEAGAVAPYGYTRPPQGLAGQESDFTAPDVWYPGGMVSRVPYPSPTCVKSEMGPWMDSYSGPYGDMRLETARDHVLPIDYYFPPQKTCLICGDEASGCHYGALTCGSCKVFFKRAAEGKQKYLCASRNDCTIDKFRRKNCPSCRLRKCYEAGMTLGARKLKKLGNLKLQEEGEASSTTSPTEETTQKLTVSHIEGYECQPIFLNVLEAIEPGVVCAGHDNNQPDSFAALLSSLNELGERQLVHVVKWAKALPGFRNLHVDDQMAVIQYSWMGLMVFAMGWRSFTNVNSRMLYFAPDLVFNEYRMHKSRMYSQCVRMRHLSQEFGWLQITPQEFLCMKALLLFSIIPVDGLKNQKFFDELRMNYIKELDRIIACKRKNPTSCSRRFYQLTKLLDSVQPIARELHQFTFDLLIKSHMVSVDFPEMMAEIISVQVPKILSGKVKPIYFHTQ

With `CC(=O)N(CC(O)CO)c1c(I)c(C(=O)NCC(O)CO)c(I)c(C(=O)NCC(O)CO)c1I` (centres undefined), the compound was called inactive in test [1], in test [4] and in [7]. Also, the Potency result in test [2], in test [3], in test [5] and in test [6] was “inactive” throughout.

As for `CCCCCCCCCCCCCCCC(=O)NCCO`, the compound was called inactive in [1], in [4] and in [7]. For the same compound, the Potency result in test [2], in [3], in test [5] and in [6] was “inactive” in each case.

For the compound `CCC1COC(=O)O1` (centres undefined), the outcome in test [1], in [4] and in test [7] was inactive. For the same compound, the Potency result in [2], in test [3], in test [5] and in [6] was “inactive” throughout.

For `Cc1cc(C)cc([N+](=O)[O-])c1`, the call in test [1], in test [4] and in [7] was inactive. Moreover, the Potency entry in test [2], in test [3], in test [5] and in test [6] was “inactive” throughout.

Turning to `O=C1CC[C@H](C(=O)N2CCCCC2)N1`, the compound was classed as inactive in [1] and in [9]. The Potency entry in test [2], in [3], in [5], in [8] and in test [6] was “inactive” in each case.

Regarding `CCCCCCCCC(=O)OCC`, the outcome in test [1] and in test [9] was inactive. Besides, the Potency result in test [2], in test [3], in test [5], in test [8] and in [6] was “inactive” throughout.

Take `CCCCCC1Nc2cc(C(F)(F)F)c(S(N)(=O)=O)cc2S(=O)(=O)N1` (centres undefined): the call in test [1], in [9] and in [7] was inactive. Besides, the Potency entry in test [2], in test [3], in [5] and in [6] was “inactive” in each case.

Regarding `O=C(c1ccc2c(c1)C(=O)OC2=O)c1ccc2c(c1)C(=O)OC2=O`, the compound was called inactive in test [1], in [4] and in test [9]. For the same compound, the Potency entry in test [3], in test [5], in test [8] and in [6] was “inactive” throughout.

For `Nc1cc(C(=O)O)ccc1Cl`, the compound was called inactive in test [1], in test [9], in test [7] and in [10]. Further, the Potency result in [2], in test [3], in [5], in test [8] and in test [6] was “inactive” throughout.

Turning to `COc1ccc(NS(=O)(=O)c2ccc(N)cc2)nn1`, the result in test [1] was inactive. In addition, the Potency result in test [2], in [3], in test [5] and in test [6] was “inactive” in each case.

With `C=C(C)C(=O)OC`, the compound was classed as inactive in test [1] and in [7]. The Potency result in test [2], in test [3], in [5] and in [6] was “inactive” throughout.

Take `Cc1nc2n(c(=O)c1CCN1CCC(C(=O)c3ccc(F)cc3)CC1)CCS2`: the compound was classed as inactive in test [1], in [4], in [7] and in test [10]. The Potency result in test [2], in test [3] and in [6] was “inactive” throughout.

As for `CC(C)CCO`, the compound was classed as inactive in test [1], in test [9] and in test [7]. Also, the Potency result in test [2], in test [3], in test [5], in [8] and in test [6] was “inactive” in each case.

As for `CCCCC/C=C/CC(=O)OC`, the compound was called inactive in test [1], in [9] and in test [7]. The Potency result in [2], in test [3], in test [5], in test [8] and in test [6] was “inactive” throughout.

In the case of `O=C(O)Cc1cccc(-c2cc(CCCCCCc3ccc(O[C@H]4O[C@H](CO)[C@@H](O)[C@H](O)[C@@H]4O)c(-c4cccc(CC(=O)O)c4)c3)ccc2O[C@H]2O[C@H](CO)[C@@H](O)[C@H](O)[C@@H]2O)c1`, the activity change, negative = cytotoxicity in test [1] is -0.936% [at 0.349 µM]; in test [6], 1.29% [at 0.35 µM]; in test [7] it was 7.37% [at 0.349 µM]. For the same compound, the viability change, negative = cytotoxic in test [2] is 1.74% [at 0.349 µM]; in test [3], 3.56% [at 0.349 µM]. Also, the activity change in test [4] is -0.0491% [at 0.349 µM].

As to `CC(=O)OC(C(=O)c1ccccc1)c1ccccc1` (centres undefined), the compound was called inactive in [1], in [9], in test [7] and in test [10]. Moreover, the Potency entry in test [2], in test [3], in [5], in test [8] and in test [6] was “inactive” throughout.

Turning to `Cc1ccccc1N1CCN(CCc2nnc3n2CCCC3)CC1`, the compound was called inactive in test [1], in test [9] and in test [7]. The Potency result in [2], in test [3], in [5], in [8] and in test [6] was “inactive” in each case.

On to `CCCCCCCC[Si](OCC)(OCC)OCC`, for which the compound was called inactive in [1], in [9] and in [7]. The Potency result in test [2], in [3], in [5], in test [8] and in test [6] was “inactive” each time.

Take `CCCC(C)CC` (centres undefined): the compound was called inactive in test [1], in test [9] and in test [7]. Besides, the Potency result in test [2], in [3], in [5] and in test [6] was “inactive” each time.

`CCC(O)C(C)(C)C` (centres undefined): the call in test [1] and in [7] was inactive. Further, the Potency entry in test [2], in [3], in [5] and in [6] was “inactive” throughout.

In the case of `CN=C(NC#N)NCCSCc1csc(N=C(N)N)n1`, the call in [1], in test [9] and in test [7] was inactive. Moreover, the Potency entry in [2], in test [3], in [5], in test [8] and in test [6] was “inactive” in each case.

On to `FC(F)(F)/C(=N\OCC1OCCO1)c1ccc(Cl)cc1`, for which the compound was called inactive in [1], in test [9] and in [7]. Also, the Potency result in test [2], in test [3], in test [5], in [8] and in [6] was “inactive” throughout.

Take `NC(=O)C1(N2CCCCC2)CCN(CCCC(=O)c2ccc(F)cc2)CC1`: the call in [1] and in test [7] was inactive. Further, the Potency entry in [2], in test [3], in test [5] and in [6] was “inactive” each time.

Regarding `CCCCCCCCCCCCCCCCCCN(C)C`, the compound was called inactive in test [1], in test [9] and in test [10]. Further, the Potency entry in test [2], in test [3], in test [5], in [8] and in test [6] was “inactive” each time.

As for `COc1ccc(N=Nc2cc(C)c(N=Nc3ccc(S(=O)(=O)O)cc3)cc2OC)cc1`, the compound was classed as inactive in test [1] and in test [7]. Also, the Potency in [2] was 54.5 µM (active); in [6], 48.6 µM (active). Further, the Potency result in [3] and in [5] was “inactive” each time.
